The results in this text go back to PubChem BioAssay (NCI).

This is part of a sample that, as a whole, favours compounds with a hit. Of some 79,000 tested, about 15% had one in any assay. A number with no mark means an inactive call. The source made the active and inactive calls. Cut-off read from the data, not from the text of the source: active = growth inhibition above about 70%; inactive = the rest.

The nature of assay [1]: NCI Yeast Anticancer Drug Screen. Data for the rad50 strain (AID 155).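 Note: 0% = growth of vehicle-only cultures of the same strain.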 The conditions noted are these: S. cerevisiae rad50 strain growth inhibition, active compounds read high. A digest of the protocol: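 Readout: growth inhibition relative to vehicle-treated cultures. Compound exposure was carried out in a genetically defined yeast strain deficient in DNA damage repair.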
Assay [2] is described as follows: NCI Yeast Anticancer Drug Screen. Data for the mec2-1 strain (AID 157). The conditions noted are these: S. cerevisiae mec2-1 strain, active compounds read high. A digest of the protocol:
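Mutant yeast (mec2-1) grown with compound; growth inhibition relative to vehicle control reported.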

The nature of assay [3]: NCI Yeast Anticancer Drug Screen. Data for the sgs1 mgt1 strain (AID 161).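 Note: 0% = growth of cultures given vehicle only.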 The conditions noted are these: S. cerevisiae sgs1 mgt1 strain, active compounds read high. A digest of the protocol:
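This yeast growth screen uses a strain with defined DNA-repair lesions; compound-treated growth is compared with vehicle-treated growth.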

Assay [4] is described as follows: NCI Yeast Anticancer Drug Screen. Data for the cln2 rad14 strain (AID 165).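 Note: 0% = growth equal to vehicle treated cultures.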 The conditions noted are these: S. cerevisiae cln2 rad14 strain, active compounds read high. A digest of the protocol:
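Readout is yeast growth inhibition versus vehicle-treated controls, using a strain with cln2 and rad14 alterations exposed to compound.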

A short description of assay [5]: NCI Yeast Anticancer Drug Screen. Data for the bub3 strain (AID 167). The conditions noted are these: S. cerevisiae bub3 mutant strain, active compounds read high. The method, boiled down: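 Readout: yeast growth inhibition, expressed relative to vehicle-only wells. The test organism is a mutant strain from a panel with lesions in DNA repair or checkpoint genes.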
Assay [6] is described as follows: NCI Yeast Anticancer Drug Screen. Data for the mlh1 rad18 strain (AID 175). The conditions noted are these: S. cerevisiae mlh1 rad18 strain growth inhibition, active compounds read high. A digest of the protocol:
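Genetically defined yeast (DNA repair-deficient) exposed to compounds; growth inhibition determined relative to vehicle.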

Setting [7] is: at 5.0 µM (retest, dose inferred, filed as 0.5).
The mark [8] stands for this setting: at 50.0 µM (retest, dose inferred, filed as 5.0).

`Cc1cc(NC(=S)SCc2ccc(Cl)cc2)ccc1F`: the growth inhibition in assay [1] (setting [7]) is 5%; in assay [1] (setting [8]), 66%; in assay [1] (at 50.0 µM) it was 97.5% (active); in assay [2] (setting [7]), 1%; in assay [2] (setting [8]), 70% (active); in assay [2] (at 50.0 µM), 96% (active). In addition, the growth inhibition in assay [3] (setting [7]) was 2%; in assay [3] (setting [8]), 95% (active); in assay [3] (at 50.0 µM) it was 97.8% (active); in assay [4] (setting [7]), -7%; in assay [4] (setting [8]), 99% (active); in assay [4] (at 50.0 µM), 88% (active). Moreover, the growth inhibition is 19% in assay [5] (setting [7]); 97% (active) in assay [5] (setting [8]); 98.5% (active) in assay [5] (at 50.0 µM); 2% in assay [6] (setting [7]); 89% (active) in assay [6] (setting [8]); 96.4% (active) in assay [6] (at 50.0 µM).
On to `C=CCOCCC=O`, for which the growth inhibition in assay [1] (setting [7]) was 7%; in assay [1] (setting [8]) it was 38%; in assay [1] (at 50.0 µM) it was 45.4%; in assay [2] (setting [7]), 3%; in assay [2] (setting [8]) it was 5%; in assay [2] (at 50.0 µM), 14.2%. The growth inhibition in assay [3] (setting [7]) is 2%; in assay [3] (setting [8]) it was 4%; in assay [3] (at 50.0 µM), 36%; in assay [4] (setting [7]), 4%; in assay [4] (setting [8]) it was 2%; in assay [4] (at 50.0 µM) it was -20.4%. In addition, the growth inhibition in assay [5] (setting [7]) was 4%; in assay [5] (setting [8]) it was -3%; in assay [5] (at 50.0 µM), 47.7%; in assay [6] (setting [7]), 4%; in assay [6] (setting [8]), 11%; in assay [6] (at 50.0 µM), 54.6%.
For the molecule `CC(c1ccccc1)[P+](c1ccccc1)(c1ccccc1)c1ccccc1` (stereo not given), the growth inhibition in assay [1] (setting [7]) is 5%; in assay [1] (setting [8]) it was 97% (active); in assay [1] (at 50.0 µM), 97.8% (active); in assay [2] (setting [7]) it was 13%; in assay [2] (setting [8]) it was 97% (active); in assay [2] (at 50.0 µM), 97.5% (active). In addition, the growth inhibition in assay [3] (setting [7]) is 11%; in assay [3] (setting [8]), 98% (active); in assay [3] (at 50.0 µM), 97.7% (active); in assay [4] (setting [7]) it was -4%; in assay [4] (setting [8]) it was 95% (active); in assay [4] (at 50.0 µM), 96.8% (active). Besides, the growth inhibition in assay [5] (setting [7]) is 6%; in assay [5] (setting [8]), 99% (active); in assay [5] (at 50.0 µM), 96.1% (active); in assay [6] (setting [7]) it was 16%; in assay [6] (setting [8]) it was 97% (active); in assay [6] (at 50.0 µM) it was 98% (active).
For the molecule `O=C(/C=C/C(=N\Nc1ccccc1)c1ccccc1)c1ccccc1`, the growth inhibition in assay [1] (setting [7]) is 21%; in assay [1] (setting [8]), 90% (active); in assay [1] (at 50.0 µM), 37.9%; in assay [2] (setting [7]), 23%; in assay [2] (setting [8]), 99% (active); in assay [2] (at 50.0 µM) it was 13.9%. In addition, the growth inhibition was 27% in assay [3] (setting [7]); 96% (active) in assay [3] (setting [8]); 26.4% in assay [3] (at 50.0 µM); 46% in assay [4] (setting [7]); 98% (active) in assay [4] (setting [8]); 30.9% in assay [4] (at 50.0 µM). Also, the growth inhibition was 67% in assay [5] (setting [7]); 99% (active) in assay [5] (setting [8]); 21.5% in assay [5] (at 50.0 µM); 47% in assay [6] (setting [7]); 95% (active) in assay [6] (setting [8]); 72% (active) in assay [6] (at 50.0 µM).
As to `CCC/C(=N\NC(=S)N(C)C)c1ccccn1`, the growth inhibition in assay [1] (setting [7]) is 89% (active); in assay [1] (setting [8]), 99% (active); in assay [1] (at 50.0 µM), 99.5% (active); in assay [2] (setting [7]), 97% (active); in assay [2] (setting [8]), 99% (active); in assay [2] (at 50.0 µM), 99.6% (active). Further, the growth inhibition was 88% (active) in assay [3] (setting [7]); 99% (active) in assay [3] (setting [8]); 99.5% (active) in assay [3] (at 50.0 µM); 80% (active) in assay [4] (setting [7]); 99% (active) in assay [4] (setting [8]); 99.4% (active) in assay [4] (at 50.0 µM). For the same molecule, the growth inhibition is 85% (active) in assay [5] (setting [7]); 98% (active) in assay [5] (setting [8]); 99.5% (active) in assay [5] (at 50.0 µM); 94% (active) in assay [6] (setting [7]); 99% (active) in assay [6] (setting [8]); 99.5% (active) in assay [6] (at 50.0 µM).
For `CS(=O)(=O)c1nnnn1-c1ccccc1`, the growth inhibition is -21% in assay [1] (setting [7]); 93% (active) in assay [1] (setting [8]); 99.2% (active) in assay [1] (at 50.0 µM); -24% in assay [2] (setting [7]); 97% (active) in assay [2] (setting [8]); 99.5% (active) in assay [2] (at 50.0 µM). Moreover, the growth inhibition in assay [3] (setting [7]) was -18%; in assay [3] (setting [8]) it was 96% (active); in assay [3] (at 50.0 µM), 99% (active); in assay [4] (setting [7]) it was -49%; in assay [4] (setting [8]), 94% (active); in assay [4] (at 50.0 µM), 97.3% (active). The growth inhibition is -34% in assay [5] (setting [7]); 95% (active) in assay [5] (setting [8]); 99.4% (active) in assay [5] (at 50.0 µM); -62% in assay [6] (setting [7]); 96% (active) in assay [6] (setting [8]); 99.5% (active) in assay [6] (at 50.0 µM).
For `CC1=CC(C2/C(=N/O)C=C(C)CC2(C)C)C(O)C(C)(C)C1` (stereo not given), the growth inhibition in assay [1] (setting [7]) is 7%; in assay [1] (setting [8]) it was 95% (active); in assay [1] (at 50.0 µM), 99.2% (active); in assay [2] (setting [7]), -18%; in assay [2] (setting [8]), 99% (active); in assay [2] (at 50.0 µM) it was 98.2% (active). Besides, the growth inhibition in assay [3] (setting [7]) is -4%; in assay [3] (setting [8]), 96% (active); in assay [3] (at 50.0 µM), 98.8% (active); in assay [4] (setting [7]) it was -1%; in assay [4] (setting [8]) it was 97% (active); in assay [4] (at 50.0 µM), 97.8% (active). The growth inhibition in assay [5] (setting [7]) was -23%; in assay [5] (setting [8]), 92% (active); in assay [5] (at 50.0 µM), 98.2% (active); in assay [6] (setting [7]), -3%; in assay [6] (setting [8]) it was 98% (active); in assay [6] (at 50.0 µM), 98.7% (active).
As to `O=[N+]([O-])c1ccc(/C=N/NC2=CS(=O)(=O)C=C2)cc1`, the growth inhibition in assay [1] (setting [7]) was 0%; in assay [1] (setting [8]) it was 17%; in assay [1] (at 50.0 µM), 0.8%; in assay [2] (setting [7]) it was -2%; in assay [2] (setting [8]) it was 0%; in assay [2] (at 50.0 µM) it was 2.45%. The growth inhibition in assay [3] (setting [7]) is -5%; in assay [3] (setting [8]), 1%; in assay [3] (at 50.0 µM) it was 8.4%; in assay [4] (setting [7]), -2%; in assay [4] (setting [8]) it was 0%; in assay [4] (at 50.0 µM), 38%. Also, the growth inhibition in assay [5] (setting [7]) was -4%; in assay [5] (setting [8]), 5%; in assay [5] (at 50.0 µM) it was 16.7%; in assay [6] (setting [7]), -4%; in assay [6] (setting [8]), 2%; in assay [6] (at 50.0 µM), 1.1%.
Regarding `N/C(=N\N=C/c1ccc(O)c(O)c1O)NO`, the growth inhibition in assay [1] (setting [7]) is -2%; in assay [1] (setting [8]) it was 26%; in assay [1] (at 50.0 µM), 41.1%; in assay [2] (setting [7]) it was 5%; in assay [2] (setting [8]) it was 21%; in assay [2] (at 50.0 µM), 17.8%. Besides, the growth inhibition was -7% in assay [3] (setting [7]); 8% in assay [3] (setting [8]); 28.5% in assay [3] (at 50.0 µM); -2% in assay [4] (setting [7]); -6% in assay [4] (setting [8]); 17.7% in assay [4] (at 50.0 µM). The growth inhibition is -4% in assay [5] (setting [7]); -3% in assay [5] (setting [8]); 4.2% in assay [5] (at 50.0 µM); -5% in assay [6] (setting [7]); 7% in assay [6] (setting [8]); 64.7% in assay [6] (at 50.0 µM).
`NC(c1ccccc1)P(=O)(OCc1ccc([N+](=O)[O-])cc1)OCc1ccc([N+](=O)[O-])cc1` (stereo not given): the growth inhibition in assay [1] (setting [7]) is 15%; in assay [1] (setting [8]), 15%; in assay [1] (at 50.0 µM), 57.2%; in assay [2] (setting [7]), -4%; in assay [2] (setting [8]), -4%; in assay [2] (at 50.0 µM) it was 33.6%. The growth inhibition is -3% in assay [3] (setting [7]); -3% in assay [3] (setting [8]); 72.3% (active) in assay [3] (at 50.0 µM); 11% in assay [4] (setting [7]); 11% in assay [4] (setting [8]); 35.6% in assay [4] (at 50.0 µM). For the same molecule, the growth inhibition is 6% in assay [5] (setting [7]); 6% in assay [5] (setting [8]); 36.9% in assay [5] (at 50.0 µM); 14% in assay [6] (setting [7]); 14% in assay [6] (setting [8]); 33.4% in assay [6] (at 50.0 µM).
